High-throughput results: PubChem BioAssay, National Center for Advancing Translational Sciences (NCATS)
Sampled rows, rich in hits. Any-hit rate of the full collection: about 2.6%.
p53ts 32C kill – cytotoxicity in p53ts cells at permissive temperature. H1299-p53A138V at 32C, ATP luminescence viability, 24 h. hit rate 0.93% among 130,000. Potency, µM (titrated, usually from 46.1 µM), for inactives: top-dose activity change, negative = cytotoxicity, hits mostly cytotoxic. AID 924;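 further: 0% = DMSO and -100% = full killing by reference compound; nearly all actives have a fitted effect of over 55% in size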
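ATP-content luminescence (ATPlite) read-out after 24 h compound exposure at 32C in H1299-p53A138V cells (600/well). Tested up to 46 uM. Normalized to DMSO (0%) and 100 uM tamoxifen (100% killing); Hill-fit AC50.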
Luciferase inh – inhibitors of firefly luciferase. purified firefly luciferase, luminescence, 8 min. Potency, µM (doses to about 57.1 µM), without a hit: at the highest dose activity change, negative = inhibition, hits mostly inhibitors. hit rate 2.2% among 72,000; further: nearly all actives have a fitted effect of over 40% in size
Target sequence (P08659 whole entry, looked up): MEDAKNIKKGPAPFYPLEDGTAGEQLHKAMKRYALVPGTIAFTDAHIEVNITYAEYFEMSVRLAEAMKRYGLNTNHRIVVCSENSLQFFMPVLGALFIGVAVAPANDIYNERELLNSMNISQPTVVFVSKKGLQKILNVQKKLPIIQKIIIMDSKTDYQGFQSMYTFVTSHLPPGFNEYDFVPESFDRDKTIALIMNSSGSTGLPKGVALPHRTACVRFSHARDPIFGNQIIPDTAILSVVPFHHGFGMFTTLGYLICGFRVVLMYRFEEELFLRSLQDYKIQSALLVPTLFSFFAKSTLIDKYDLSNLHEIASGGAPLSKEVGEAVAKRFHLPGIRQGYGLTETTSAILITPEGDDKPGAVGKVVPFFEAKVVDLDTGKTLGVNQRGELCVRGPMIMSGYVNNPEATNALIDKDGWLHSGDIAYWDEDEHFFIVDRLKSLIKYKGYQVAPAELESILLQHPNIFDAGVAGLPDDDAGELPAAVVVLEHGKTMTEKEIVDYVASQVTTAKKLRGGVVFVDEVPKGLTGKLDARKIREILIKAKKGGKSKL
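Here, luciferase activity is measured as luminescence following an 8 min room-temperature reaction at 10 uM ATP, pH 7.2. Every library sample is titrated.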
p53ts 39C tox – kills p53ts cells at the nonpermissive temperature | H1299-p53A138V viability at 39C, ATP luminescence, 24 h | Potency, µM (series often up to 46.1 µM), inactives show at the highest dose activity change, negative = cell killing, hits mostly cytotoxic | hit rate 1.5% among 130,000 | AID 902; further: nearly all actives have a fitted effect of over 55% in size
* marks the source's active call; other numbers are inactive results; [ ] = remark or other dose. The call rests on the fitted dose curve; in most records, active means well fitted curve in the direction sought with a large enough effect; inconclusive means small, poorly fitted or top-dose-only effect, or another doubt; inactive means no such curve, though single readings can be large; an effect the other way counts as inactive or inconclusive. Unless noted, on the % scale 0 is the no-effect control and ±100 the full control effect; potency means the concentration at half of the fitted maximal effect.

How did Cc1ccc(-n2ncc(C(=O)NCc3ccccc3)c2C2CCN(C(=O)OC(C)(C)C)CC2)cc1 do in these assays?
p53ts 32C kill: 12.8%; p53ts 39C tox: 4.3%

Results for COc1ccc(C(=O)c2oc3ccccc3c2NC(=O)c2ccc(F)cc2)cc1 ?
p53ts 32C kill: -7.9%; p53ts 39C tox: -11.1%

How did COc1ccc(N(C(=O)c2ccccc2)S(=O)(=O)c2ccc3c(c2)n(C)c(=O)n3C)cc1 do in these assays?
p53ts 32C kill: 9.0%; p53ts 39C tox: 2.4%

How did S=C1SCN(C2CCCCCCCCCCC2)CN1C1CCCCCCCCCCC1 do in these assays?
p53ts 32C kill: 5.2%[9.22 µM]; Luciferase inh: 3.3%[11.4 µM]; p53ts 39C tox: 1.8%[9.22 µM]

How did Cc1ccc(CNC(=O)c2cc3c(s2)-c2c(C)cccc2OC3)cc1 do in these assays?
p53ts 32C kill: -7.5%; p53ts 39C tox: inconclusive

Results for COc1ccc(-c2cn3c(C)c(C(=O)Nc4cccc(NC(C)=O)c4)sc3n2)cc1 ?
p53ts 32C kill: -9.7%; Luciferase inh: 12.6µM*; p53ts 39C tox: -3.9%

Results for CCCn1cc(S(=O)(=O)c2cc(C)ccc2C)c(=O)c2cc(F)c(N3CCN(CC)CC3)cc21 ?
p53ts 32C kill: -13.2%

Results for CCn1cnc2sc(-c3ccccc3)cc2c1=O ?
p53ts 32C kill: -26.2%; Luciferase inh: 12.6µM*; p53ts 39C tox: -26.8%

How did CCC1CCc2c(sc(NC(=O)c3ccoc3C)c2C(N)=O)C1 (centres undefined) do in these assays?
p53ts 32C kill: -17.9%; Luciferase inh: 12.6µM*; p53ts 39C tox: -5.3%

What do the screens show for `CN1CCN(CCc2ccc(Cl)c(Cl)c2)CC1`?
p53ts 32C kill: -17.4%; Luciferase inh: inconclusive; p53ts 39C tox: -26.3%

How did CN(c1ccccc1)S(=O)(=O)c1nnc(NC(=O)C2CCCCC2)s1 do in these assays?
p53ts 32C kill: 7.94µM*; p53ts 39C tox: 15.8µM*

How did CCC(=O)Nc1cc2nn(-c3ccc(OC)cc3)nc2cc1C do in these assays?
p53ts 32C kill: inconclusive; Luciferase inh: 1.26µM*; p53ts 39C tox: inconclusive

How did CCOC(=O)c1[nH]c(C)c(CCC(=O)Nc2ccccc2C(=O)OC)c1C do in these assays?
p53ts 32C kill: 12.7%; p53ts 39C tox: -1.3%

What do the screens show for `Cc1ccnc(Nc2nc(-c3c(C)nc4sccn34)cs2)c1`?
p53ts 32C kill: inconclusive; Luciferase inh: 15.8µM*; p53ts 39C tox: -26.5%

Results for CC(C)CNC(=O)O ?
p53ts 32C kill: 3.5%[9.22 µM]; Luciferase inh: 4.0%[11.4 µM]; p53ts 39C tox: 1.3%[9.22 µM]

What do the screens show for `S=C(c1ccc(-c2cc(Cl)ccc2Cl)o1)N1CCOCC1`?
p53ts 32C kill: -10.2%; p53ts 39C tox: -3.1%

Results for CC1CCc2nc(NC(=O)Cc3cccs3)sc2C1 (centres undefined) ?
p53ts 32C kill: -9.0%; Luciferase inh: -24.6%; p53ts 39C tox: -19.4%

How did O=C(NCc1ccccc1)c1c[nH]c2ccc(S(=O)(=O)Nc3ccc4c(c3)OCCO4)cc2c1=O do in these assays?
p53ts 32C kill: -9.8%; Luciferase inh: -2.9%; p53ts 39C tox: -17.4%

How did COc1ccc(NC(=O)c2cc3ccccn3n2)cc1 do in these assays?
p53ts 32C kill: 10µM*; Luciferase inh: 6.31µM*; p53ts 39C tox: 7.94µM*

What do the screens show for `CCOc1cccc2sc(NC(=O)CS(=O)(=O)c3ccc(C)cc3)nc12`?
p53ts 32C kill: -2.7%; p53ts 39C tox: -10.2%

What do the screens show for `CCCS(=O)(=O)Nc1cc2c(cc1NCc1ccccc1)n(C)c(=O)n2C`?
p53ts 32C kill: -10.1%; p53ts 39C tox: -20.9%

How did N=c1ccn2c(n1)O[C@@H]1[C@@H](O)[C@H](CO)O[C@H]12 do in these assays?
p53ts 32C kill: -0.5%; Luciferase inh: 0.4%; p53ts 39C tox: -8.8%

Results for CCC(CC)C(=O)Nc1nnc(S(=O)(=O)N(C)c2cc(C)cc(C)c2)s1 ?
p53ts 32C kill: 6.6%; p53ts 39C tox: -9.0%

What do the screens show for `COc1cccc(C2=CC(c3ccccc3F)n3c(nc4ccccc43)N2)c1` (centres undefined)?
p53ts 32C kill: 15.8µM*; p53ts 39C tox: 10µM*

What do the screens show for `CCCCN(C)S(=O)(=O)c1ccc(C(=O)Nc2nnc(CSC)o2)cc1`?
p53ts 32C kill: -21.1%; Luciferase inh: 2.2%; p53ts 39C tox: 10µM*

What do the screens show for `COc1ccc(CNC(=O)c2ccc3c(c2)NC(=O)C(CS(=O)(=O)Cc2ccccc2Cl)N3)cc1` (centres undefined)?
p53ts 32C kill: 6.0%; p53ts 39C tox: -17.4%

Results for Cc1ccc2nc(-c3ccc(N)cc3)sc2c1S(=O)(=O)O ?
p53ts 32C kill: -8.4%[1.84 µM]; p53ts 39C tox: 15.8µM*

How did O=C(c1ccc(Cl)s1)N1CCc2ccccc21 do in these assays?
p53ts 32C kill: inconclusive; Luciferase inh: 12.6µM*; p53ts 39C tox: inconclusive

What do the screens show for `COc1cccc(C2=CC(c3ccccc3F)n3ncc(C(=O)Nc4ccc(C)cc4)c3N2)c1` (centres undefined)?
p53ts 32C kill: 19.8%; p53ts 39C tox: 47.5%

Results for COc1cccc(CNC(=O)c2cc3c(=O)n(C)c4ccccc4c3n2C)c1 ?
p53ts 32C kill: -2.5%; p53ts 39C tox: 10µM*

What do the screens show for `Cc1cccc(C)c1Nc1nc2ccccc2o1`?
p53ts 32C kill: 0.4%; Luciferase inh: -1.7%; p53ts 39C tox: -13.7%

What do the screens show for `Cc1ccc(S(=O)(=O)c2nc(-c3ccc(F)cc3)oc2SCC(N)=O)cc1`?
p53ts 32C kill: 2.7%; Luciferase inh: -0.2%; p53ts 39C tox: -7.3%

Results for CCC[C@@H]1O[C@@H]2C[C@@H]3[C@@H]4CCC5=CC(=O)C=C[C@@]5(C)[C@H]4[C@H](O)C[C@@]3(C)[C@@]2(C(=O)CO)O1 ?
Luciferase inh: -4.1%

How did CCCCNC(=O)CN1C(=O)c2c(c3ccccc3n2C)C1c1ccc(OC)cc1 (centres undefined) do in these assays?
p53ts 32C kill: 5.6%; p53ts 39C tox: -11.9%

What do the screens show for `CCCn1c2ccccc2c2cnn(CC(=O)N(Cc3ccccc3)C(C)C)c(=O)c21`?
p53ts 32C kill: -9.8%

Results for CC(C)CC1NC(=O)C(CCCN)NC(=O)C(C(C)C)NC(=O)C2CCCN2C(=O)C(Cc2ccccc2)NC(=O)C(CC(C)C)NC(=O)C(CCCN)NC(=O)C(C(C)C)NC(=O)C2CCCN2C(=O)C(Cc2ccccc2)NC1=O (centres undefined) ?
p53ts 32C kill: -9.8%; p53ts 39C tox: 5.01µM*

How did COc1ccc(-c2ccc(CCC(=O)O)n2CC(=O)Nc2cccc(Cl)c2C)cc1 do in these assays?
p53ts 32C kill: 5.0%; p53ts 39C tox: -5.9%

How did O=C(CSc1nnc2[nH]c(=O)cc(-c3ccccc3)n12)Nc1ccc(OC(F)(F)F)cc1 do in these assays?
p53ts 32C kill: 7.0%; p53ts 39C tox: inconclusive

What do the screens show for `CCOC(=O)c1ccc(NC(=O)N2CCN(CCc3ccccc3)CC2)cc1`?
p53ts 32C kill: -17.6%; Luciferase inh: 25.1µM*; p53ts 39C tox: -0.7%

What do the screens show for `CC(C)CCNC(=O)[C@@H](c1ccccc1)N1Cc2ccccc2C1=O`?
p53ts 32C kill: 7.8%; p53ts 39C tox: -13.4%

What do the screens show for `Nc1ncnc2[nH]c(=O)[nH]c12`?
p53ts 32C kill: -6.9%; p53ts 39C tox: 0.1%

What do the screens show for `O=C(Nc1ccccc1C(F)(F)F)c1cc2ccccn2n1`?
p53ts 32C kill: 10µM*; p53ts 39C tox: 7.94µM*

How did OCCOCCNc1ncnc2c1cnn2-c1ccccc1 do in these assays?
Luciferase inh: -10.9%[25.5 µM]

How did COc1ccc(CC(=O)Nc2cccc(C(=O)O)c2C)cc1 do in these assays?
p53ts 32C kill: 3.2%; Luciferase inh: -1.9%; p53ts 39C tox: 5.0%
